In the library only some 6.2% were active in any assay of this set; here they are far more common.
HCMV inh = blocks human cytomegalovirus replication | HFF cells, HCMV-luciferase reporter, 72 h; active compounds read low | activity change, negative = inhibition, % at 57.5 µM | AID 1259415 | 410,000 compounds, 4.5% hits; in the data active = activity change below about -60%; inconclusive = no clear call, values can overlap the other calls; inactive = above about -39%
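Compounds were evaluated in HFFs infected with an HCMV luciferase reporter virus (MOI 1 PFU/cell). Luciferase in lysates collected 72 h post infection served as the replication measure.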
FMDV antiviral = antivirals against foot and mouth disease virus; Potency, µM (titrated, usually from 57.9 µM), for inactives: at the highest dose activity change, negative = inhibition, usual class: inhibitors; 410,000 compounds, 1.2% hits; FMDV antiviral cell-based qHTS; calls by dose curve; tested in HEK293T cells; also: read-out not given here; potency is read from the fitted curve at half-maximal effect; nearly all actives have a fitted effect of over 45% in size
MARV entry inh = inhibitors of Marburg virus binding or cell entry; Potency, µM (series often up to 37.8 µM), without a hit: top-dose activity change, negative = inhibition, hits mostly inhibitors; AID 540276; Marburg virus pseudotyped entry inhibition, cell reporter; 300,000 compounds, 1.8% hits; calls by dose curve; tested in HEK293 cells; also: potency is read from the fitted curve at half-maximal effect
Lassa entry inh = inhibitors of Lassa virus binding or cell entry; Lassa virus pseudotype entry inhibition, cell reporter; Potency, µM (series often up to 37.9 µM), for the others: at the top dose activity change, negative = inhibition, actives largely listed as inhibitors; AID 540256; 300,000 compounds, 1.2% hits; calls by dose curve; tested in HEK293 cells; also: potency is read from the fitted curve at half-maximal effect; nearly all actives have a fitted effect of over 50% in size
* hit, by the source's call; ? = inconclusive; nt = no result given; ! = not active in a repeat; [ ] = another dose, or the depositor's remark. % is scaled to controls: 0 for no effect and ±100 for the full control effect.

SMILES | HCMV inh | FMDV antiviral | MARV entry inh | Lassa entry inh
Cc1cc(N/N=C/c2ccccc2)nc(N2CCOCC2)n1 | 19 | 9% | 1.6µM* | 6%
O=C(/C=C/c1ccc(Cl)cc1)N1CCN(c2ccc([N+](=O)[O-])c(N3CCOCC3)c2)CC1 | -38 | 14µM* | -10% | 0%
CCCNC(=O)c1c(O)c2cccc3c2n(c1=O)CCC3 | -17 | -14% | -6%[46.1 µM] | 6%[46.1 µM]
COc1ccc(OC)c(CNC(=O)C2COc3ccccc3C2)c1 (configuration not stated) | 3 | 20% | nt | 5%[46.1 µM]
Cc1cccc(C)c1NC(=O)CSCc1cnn(-c2ccccc2)c1-n1cccc1 | -32 | -27% | ? | -13%[46.1 µM]
CN(C(=O)c1ccco1)c1nnc(C23CC4CC(CC(C4)C2)C3)s1 | -1 | 19% | ? | 13%
CCc1ccc(S(=O)(=O)c2nnn(-c3ccc(F)cc3)c2N)cc1 | -23 | -17% | ? | -10%[46.1 µM]
COc1cccc(CCNC(=O)c2ccc(OC)c(OC3CCN(C(C)C)CC3)c2)c1 | 7 | -6% | nt | nt
O=C(CF)N(O)c1ccc(C=Cc2ccccc2)cc1 | -79* | 16% | 1µM* | 1.1µM*
Clc1ccc(-c2nc3ccccn3c2CN2CCCCC2)cc1 | -77* | ? | nt | nt
O=S(=O)(Nc1nccs1)c1cnc(Cl)c(Br)c1 | -101* | 50% | -2% | -2%
O=C(COc1ccccc1Cl)Nc1cc(NC(=O)COc2ccccc2Cl)cc(C(=O)O)c1 | 11 | 38% | ? | 8.9µM*
O=C(N/N=C/C=C/c1ccccc1)C1CC1c1ccccc1 (configuration not stated) | 5 | 13% | ? | 0.13µM*
Cn1c2ccccc2c2cc(C(=O)N3CCOc4ccc(C(C)(O)CCn5cccn5)cc4C3)ccc21 (configuration not stated) | nt | -10% | nt | nt
COc1ccc(-c2cnnc(N/N=C/c3ccc(O)cc3)n2)cc1 | -71* | 0% | ? | 2µM*
Clc1ccc2nnnc(-c3ccccc3)c2c1 | -102* | ? | 6.5µM* | 10µM*
O=[N+]([O-])c1ccc(N=Nc2c(Cl)cc(O)cc2Cl)cc1 | -100* | ? | nt | nt
COc1cc([C@@H]2c3cc4c(cc3C(O[C@@H]3O[C@@H]5COC(c6cccs6)O[C@H]5[C@H](O)[C@H]3O)C3COC(=O)[C@@H]32)OCO4)cc(OC)c1O (some centres not stated) | nt | -20% | nt | nt
CN(Cc1ccccc1)C(=O)c1ccc2c(c1)N(Cc1ccc(Cl)cc1)C(=O)c1ccccc1S2=O (configuration not stated) | ? | 0% | 0%[46.1 µM] | 25%[46.1 µM]
Cc1nn(S(=O)(=O)c2ccc(Br)cc2)c(C)c1S(=O)(=O)N1CCCCCC1 | 8 | -7% | nt | -10%[46.1 µM]
COc1cc(CNCCCSc2nnnn2C)cc(Br)c1OC | -13 | -21% | 4%[46.1 µM] | 5%[46.1 µM]
CCCNC(=O)N1CCC(c2nc3ccccc3s2)CC1 | -75* | -7% | nt | nt
CCCCNc1cc(C)nc(NCc2ccccc2)n1 | nt | ? | 11µM* | 11µM*
COc1ccc(S(=O)(=O)Nc2ccc3c(c2)N(C(C)=O)CCC3)cc1OC | -3 | 34% | 3% | 6%
Cc1cccc(C(=O)Nc2ccc(C(=O)/C=C/c3cccnc3)cc2)c1 | 18 | -22% | ? | ?
SMILES | HCMV inh | FMDV antiviral | MARV entry inh | Lassa entry inh
Cc1ccc(C(=O)N[C@H](C(=O)Nc2ccc(N3CCOCC3)cc2)C(C)C)cc1 | -1 | -19% | ? | -2%
COc1ccc(-c2cn3cc(Cl)ccc3n2)cc1OC | 124 | 11% | ? | 7%
O=C(NCC1CC1)Nc1cccc(Cl)c1 | 25 | 33% | nt | nt
Cc1ccc(OC(F)F)c(NC(=O)Nc2cccc(C(F)(F)F)c2)c1 | -99* | ? | ? | ?
C[C@H](NC(=O)c1ccccc1)C(=O)N1CCN(Cc2ccc3c(c2)OCO3)CC1 | 8 | -15% | nt | nt
CCOC(=O)c1ccc(-c2ccc3c(=O)c4ccccc4n(C)c3c2)cc1F | -69* | 9% | nt | nt
O=C(/C=C/c1cccnc1)/C=C/c1cccnc1 | -97* | 11µM* | nt | nt
COc1ccc(C2C(=O)N(C3CCC(C)CC3)CC(=O)N2Cc2ccc(C)cc2)cc1OC (configuration not stated) | -65* | -8% | nt | -26%[46.1 µM]
CC(CCN1CCc2nc(-c3ccccc3)c(-c3ccccc3)cc2C1)=NO[C@H](C)CN1CCCCc2nc(C)c(C)cc21 | nt | nt | 25%[14.2 µM] | nt
CCCOc1ccc(NC(=O)CC2C(=O)N(c3ccc(C)cc3)C(=O)N2C2CCCC2)cc1 (configuration not stated) | 32 | 12% | 1%[46.1 µM] | ?
O=C(Nc1nc(-c2cccs2)cs1)c1ccc(Cl)cc1 | 3 | -34% | ? | ?
Cc1ccc2nc(Nc3nc(-c4ccccc4)cc(=O)[nH]3)nc(C)c2c1 | -67* | 0% | ? | -10%
O=C(CCl)Nc1cccc(S(=O)(=O)NC2=NCCCCC2)c1 | -102* | ? | nt | nt
C=CC[n+]1c(-c2ccc(Cl)cc2Cl)csc1Nc1c(C)n(C)n(-c2ccccc2)c1=O | -87* | ? | ? | ?
Cc1c(C(=O)N2CCCCC2CCN2CCCC2=O)oc2c(F)cccc12 (configuration not stated) | -63* | -3% | -1% | 2%
Cc1ccccc1CCNC(=O)CCn1nc(C)c2c(C)n(-c3ccccc3)nc2c1=O | -60* | -19% | nt | nt
CCc1ccc(-c2nc(CN3CCC(C(=O)NCc4ccc(F)cc4)CC3)c(C)o2)cc1 | -17 | -23% | 21µM* | ?
COc1ccc(C(=O)/C=C/C(=O)N(Cc2ccccc2OC)C(C(=O)NC2CCCCC2)c2ccncc2)c(O)c1 (configuration not stated) | ? | 13% | ? | ?
COc1ccc(S(=O)(=O)c2c(Nc3ccccc3F)sc(C(=O)c3cccc(OC)c3)c2N)cc1 | -36 | 36% | nt | ?
COc1ccc(NC(=O)c2c(-c3ccccc3)c(-c3ccccc3)nn(C)c2=O)c(OC)c1 | -8 | -23% | ? | -2%[46.1 µM]
Cc1ccc(S(=O)(=O)Nc2cc(Cl)c(O)cc2C)cc1 | -70* | -28% | ? | -12%
COc1cc(OC)c(N(C)C(=O)c2sc3nc4n(c(=O)c3c2C)CCCC4)cc1Cl | -19 | -8% | nt | 10%[46.1 µM]
FC(F)(F)c1cccc(NC(=S)NC(c2ccccc2)c2ccccc2)c1 | -40 | 25µM* | ? | -27%
COC(=O)C1=C(C(=O)OC)[C@@H]2N(C)c3ccccc3[C@@]23CCC(=O)N(CC(C)C)C3=N1 | nt | nt | 8%[14.2 µM] | nt
CCN1CCN(C(=S)c2ccc(-c3ccccc3)cc2)CC1 | -81* | -28% | nt | nt
SMILES | HCMV inh | FMDV antiviral | MARV entry inh | Lassa entry inh
O=C(N/N=C\c1cccc(F)c1)c1ccc(-c2ccccc2)cc1 | -33 | 27% | 0%[46.1 µM] | -2%[46.1 µM]
O=C(c1ccc2c(c1)N(Cc1cccc(Cl)c1)C(=O)c1ccccc1S2)N1CCOCC1 | -25 | -16% | nt | ?
Cc1ccc(S(=O)(=O)c2nc(S(=O)(=O)c3ccccc3)sc2N2CCN(C)CC2)cc1 | -99* | 9% | nt | nt
COc1ccc(NC(=O)C(Cl)=C(Cl)Cl)cn1 | 0 | -7% | ? | ?
C=CCN1c2ccccc2[C@]23CCC(=O)N(CCc4ccccn4)C2=NC(C(=O)OC)=C(C(=O)OC)[C@H]13 | nt | nt | 4%[14.2 µM] | nt
Cc1ccc(NC(=O)Nc2nnc(SCC(=O)N3CCC(C)CC3)s2)cc1 | -88* | -6% | nt | 20%[46.1 µM]

Bioassay records deposited in PubChem by National Center for Advancing Translational Sciences (NCATS).
